Consider 88 compounds from PubChem BioAssay AID1508608 (The Scripps Research Institute Molecular Screening Center, 2020).

In all, about 2,300 compounds went through this assay and about 20 (0.9%) were called active.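 How the source made its calls: active means mean activation across replicates above 26.72%, the hit cutoff set for this confirmation screen; inactive means the rest.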 Only a selection was taken, and actives are over-represented in it overall.

Sequence of G-protein coupled receptor 151 (Homo sapiens) (Q8TDV0 whole entry, looked up): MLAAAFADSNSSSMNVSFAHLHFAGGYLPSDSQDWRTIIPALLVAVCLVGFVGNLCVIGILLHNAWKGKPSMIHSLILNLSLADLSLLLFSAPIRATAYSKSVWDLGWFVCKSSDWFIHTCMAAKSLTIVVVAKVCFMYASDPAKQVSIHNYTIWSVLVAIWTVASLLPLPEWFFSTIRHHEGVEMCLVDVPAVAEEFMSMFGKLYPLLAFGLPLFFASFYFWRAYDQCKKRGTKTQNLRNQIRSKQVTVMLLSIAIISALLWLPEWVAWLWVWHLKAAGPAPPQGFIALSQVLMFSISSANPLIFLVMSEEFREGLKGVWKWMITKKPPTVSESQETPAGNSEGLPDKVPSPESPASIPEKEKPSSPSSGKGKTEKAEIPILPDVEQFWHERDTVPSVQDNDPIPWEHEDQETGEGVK

This assay has as its target G-protein coupled receptor 151 (Homo sapiens) (UniProt Q8TDV0). The assay is described as follows: GPR151 agonism via beta-arrestin recruitment – cell-based, PathHunter beta-arrestin, luminescence, set 2, confirmation (AID 1508608).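 Further: 0% = plate median of compound wells and 100% = EA reagent high control.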 The note with it: GPR151 PathHunter beta-arrestin cells, 90 min, at 11.2 µM, stronger effect = higher value, 100% = signal from added EA reagent.
As to `COc1ccc(C(=O)NCC2CCCN2S(=O)(=O)c2cccs2)cc1OC` (stereo not drawn), the activation was -1.78% (inactive).
With `CC(C)CCN1C(=O)C(C)(C)COc2cc(NC(=O)c3ccc4c(c3)OCO4)ccc21`, the activation is -3.7% (inactive).
With `Cc1cccc(-c2nc3ccccc3c(=O)n2Cc2ccccc2C)c1`, the activation is 1.61% (inactive).
The result for `CCOc1ccc(C(=O)Nc2nc(-c3ccc(CC)cc3)cs2)cc1` reads 4.71% (inactive).
Then `CC(=O)n1nc(-c2ccco2)nc1SCc1ccccc1`, with 2.59% (inactive).
Consider `O=C(c1ccco1)N1CCN(C(=O)C2(S(=O)(=O)c3ccc(Cl)cc3)CC2)CC1`, for which the activation was 4.46% (inactive).
Then `O=C(Nc1nc2c(s1)-c1cccc3cccc-2c13)C1CC1`, with -2.94% (inactive); and `O=c1ccc(=O)n(CN(c2ccccc2)c2ccccc2)[nH]1`, with 4.24% (inactive).
The result for `Cc1nnc(Nc2cccc(F)c2)[nH]c1=O` reads -3.86% (inactive); that for `O=C(NCCCN1CCOCC1)/C(=C/c1ccc(-c2cccc(C(F)(F)F)c2)o1)NC(=O)c1ccc(Cl)cc1`, 23.3% (inactive); that for `O=C(Cn1ncc2c(=O)oc3ccccc3c21)Nc1nc2ccccc2s1`, -0.55% (inactive).
Then `COc1ccc(C2C3=C(CCCC3=O)Nc3nc(SC)nn32)c(OC)c1` (stereo not drawn), with 1.74% (inactive); and `CC(=O)c1c(C)[nH]c(C(=O)N2CCCC(C)C2)c1C` (stereo not drawn), with -1.56% (inactive); and `CCCOc1ccc(C2C3=C(CC(C)(C)CC3=O)N(CC(=O)O)C3=C2C(=O)CC(C)(C)C3)cc1OCC`, with 4.15% (inactive).
As for `COC(=O)C1=C(C)NC(=O)NC1c1cc(OC)ccc1OC` (stereo not drawn), the activation was 0.35% (inactive).
Regarding `COc1cccc(Nc2nc(Nc3cc(C)ccc3C)nc(N3CCOCC3)n2)c1`, the activation is 8.14% (inactive).
For `CC1=C(C(=O)OCc2ccco2)C(c2ccc(F)cc2)NC(=O)N1` (stereo not drawn), the activation was 3.69% (inactive).
The result for `CCc1c(C)nc2c(C(=O)NCCc3ccccc3)c[nH]n2c1=O` reads 1.59% (inactive).
Then `CCCCNC(=O)c1ccc2c(c1)ncn2-c1cc(OC)c(OC)c(OC)c1`, with 3.91% (inactive).
With `CSc1ncc(Cl)c(C(=O)Nc2nc3ccc(S(C)(=O)=O)cc3s2)n1`, the activation is -3.08% (inactive).
Then `Cc1ccc(COc2cccc3c2CCN(C)C3=O)cc1`, with -4.68% (inactive); and `O=C(NCCc1ccccc1)c1cc(S(=O)(=O)N2CCOCC2)ccc1F`, with -1.01% (inactive); and `CCCc1[nH]n(-c2ccc(F)cc2)c(=O)c1C=Nc1ccc(OCC)cc1`, with -1.39% (inactive).
On to `Cc1ccc(-c2nnc(SCC(=O)NCc3ccccc3Cl)nc2-c2ccc(C)cc2)cc1`, for which the activation was -2.15% (inactive).
For the compound `C#CCOc1c(Br)cc(C=O)cc1OC`, the activation is -0.43% (inactive).
With `N=C(N)SCc1csc2c1CCCC2`, the activation is 1.33% (inactive).
The result for `CCOC(=O)C1=NN=C2C(=O)N(c3ccccc3)C(=O)C12` (stereo not drawn) reads 0.79% (inactive).
`COc1ccc2c(c1)N(C)/C(=c1/s/c(=c3/sc4nc5ccccc5n4c3=O)n(C)c1=O)S2`: the activation is 5.91% (inactive).
Take `COc1ccc(S(=O)(=O)NC(N)=NCCc2ccccc2OC)cc1`: the activation is 0.59% (inactive).
For `COc1ccc(-c2nc(Nc3ccc(C)c(Cl)c3)c3ccccc3n2)cc1OC`, the activation is 12.1% (inactive).
For `O=C1CSc2ccc(C(=O)N3CCc4ccccc4C3)cc2N1`, the activation is -0.36% (inactive).
Turning to `COc1cc(/C=C/c2[nH]c(=O)[nH]c(=O)c2[N+](=O)[O-])ccc1OC(C)C`, the activation is -3.99% (inactive).
On to `CCN(CC)C(=O)CN(c1ccccc1)S(=O)(=O)c1ccc(C)cc1`, for which the activation was 4.39% (inactive).
Consider `CCc1ccccc1NC(=S)N(CCc1ccc(OC)c(OC)c1)Cc1cccnc1`, for which the activation is 12% (inactive).
For the compound `Cc1ccc(C2=N/C(=C\c3cccc(C(F)(F)F)c3)C(=O)O2)cc1[N+](=O)[O-]`, the activation was 3.7% (inactive).
Then `OCCC1CN(Cc2ccc3nonc3c2)CCN1Cc1ccc(F)c(F)c1` (stereo not drawn), with 11.5% (inactive).
The result for `CCn1c(=S)sc2c(=O)[nH]c(C)nc21` reads -7.13% (inactive); that for `O/N=C(\C=N\O)C12CC3CC(CC(C3)C1)C2`, -1.69% (inactive).
The result for `CN1CCN(c2cc(-c3cn[nH]c3)ccc2NC(=O)Cc2cccc(Cl)c2)CC1` reads 35.5% (active); that for `Clc1ccc(-n2ncc3c(NCc4ccco4)ncnc32)cc1`, 3.54% (inactive).
For the compound `COc1ccc(/C=c2\sc3ncnn3c2=O)c(OC)c1`, the activation was 1.55% (inactive).
For the compound `N#Cc1c(-c2ccccc2)cc(-c2cccs2)nc1SC1CCCCC1O` (stereo not drawn), the activation was 4.8% (inactive).
Then `O=C(c1ccccc1)c1cc2cc(Cl)ccc2oc1=O`, with 1.99% (inactive).
The result for `N/C(=N\c1nc(=O)c2ccccc2s1)NC(=O)c1cccc(Br)c1` reads 0.6% (inactive); that for `Cc1cccc(NCC(=O)N/N=C/c2ccccc2O)c1`, -1.08% (inactive); that for `O=C(Nc1cc(C(F)(F)F)ccc1Cl)c1ccc(C(=O)C(=O)c2ccccc2)cc1`, -1.66% (inactive).
The result for `CCCc1cc(=O)n2[nH]c(NCc3cccc(OC)c3)nc2n1` reads -0.18% (inactive); that for `CCC(=O)N1CCc2cc(S(=O)(=O)Nc3cccc(C)c3)ccc21`, -1.7% (inactive).
On to `CC(=O)Oc1ccccc1N1C(=O)c2cccc([N+](=O)[O-])c2C1=O`, for which the activation is 28.3% (active).
Turning to `COc1ccc(-c2cc3ccc(OC(C)C(=O)O)cc3oc2=O)cc1` (stereo not drawn), the activation is -10.8% (inactive).
The result for `CCCCOC(=O)c1ccc(N2C(=O)c3cccc([N+](=O)[O-])c3C2=O)cc1` reads -3.4% (inactive); that for `COc1ccccc1C(=O)NC(C)C(c1cccs1)N1CCOCC1` (stereo not drawn), -5.85% (inactive).
The result for `CCN(CC)S(=O)(=O)c1ccc(-c2csc(=Nc3ccccc3OC)n2CC)cc1` reads 28.4% (active); that for `CCN(CC)CCNC1=CC(=O)OC12CCCCC2`, -1.78% (inactive); that for `COc1ccccc1-c1nnc(C2CCN(S(=O)(=O)c3cccc(C#N)c3)CC2)o1`, -0.51% (inactive).
Then `COCCCNC(=O)c1csc2c1CCCC2`, with -6.29% (inactive); and `S=c1[nH]nc(OCc2ccc(Cl)cc2Cl)n1-c1ccccc1`, with -1.15% (inactive); and `Nc1ccccc1-c1nnn(CC(=O)Nc2ccc(Cl)cc2)n1`, with -3.19% (inactive).
On to `CCC(C)NC(=O)c1cc(=O)[nH]c2ccc(Br)cc12` (stereo not drawn), for which the activation is 88.5% (active).
Then `Cc1ccc(-n2ncc3c(=O)n(CC(=O)Nc4cccc(Cl)c4)cnc32)cc1C`, with -0.5% (inactive).
Regarding `COc1ccc(CCN2C(=O)c3ccc(Oc4ccc(Nc5ncnc6ccccc56)cc4)cc3C2=O)cc1OC`, the activation was 40.5% (active).
Then `CC(C)c1ccc(Cn2ccc3c4c(N)nc(NC5CC5)nc4ccc32)cc1`, with 104% (active); and `COc1ccc(CCNc2cc(C)nc(Nc3ccc(-n4ccnc4)cc3)n2)cc1`, with 41.2% (active).
Then `CC(C(=O)O)n1ncn2cccc2c1=O` (stereo not drawn), with 0.45% (inactive); and `CC[C@@H](C(=O)C(C)[C@@H](O)[C@H](C)CCc1ccc(C)c(O)c1C(=O)O)C1OC(CC)(C2CC[C@](O)(CC)[C@H](C)O2)C[C@@H]1C` (stereo partly drawn), with 83.1% (active).
Then `COc1ccc(NC(=O)C(C)N(c2ccc(Oc3ccccc3)cc2)S(C)(=O)=O)cc1` (stereo not drawn), with 1.83% (inactive).
On to `O=C1C2CCCN2C(c2ccco2)N1c1ccc(F)cc1` (stereo not drawn), for which the activation was 2.43% (inactive).
Then `CCOc1ccc(-c2cc(C(=O)N/N=C/c3ccc(O)c(OCC)c3)[nH]n2)cc1`, with -0.84% (inactive).
With `Cc1cc(Nc2ccc(N3CCOCC3)cc2)nc(Nc2ccc(-n3ccnc3)cc2)n1`, the activation was 17.5% (inactive).
Then `CCOc1ccc(NC(=O)CN2CCN(CC(=O)Nc3ccc(N(C)C)cc3)CC2)cc1`, with -2.91% (inactive); and `CC(=O)NN1C(=O)c2ccc(Oc3ccc4c(c3)C(=O)N(NC(C)=O)C4=O)cc2C1=O`, with 1.35% (inactive).
Then `CCc1ccc(C2=CC(c3ccc(OC)c(OC)c3)n3ncnc3N2)cc1` (stereo not drawn), with 0.38% (inactive); and `CC(=O)C1C(c2cccc([N+](=O)[O-])c2)c2c(n[nH]c2C)CC1(C)O` (stereo not drawn), with 0.19% (inactive).
On to `COc1ccc(CC2(C)OC(c3ccc(C)c([N+](=O)[O-])c3)=NN2C(C)=O)cc1` (stereo not drawn), for which the activation is -3.14% (inactive).
Then `CCOC(=O)CCN(Cc1ccccc1F)S(=O)(=O)c1ccc([N+](=O)[O-])cc1`, with -3.3% (inactive); and `Cc1noc(C)c1S(=O)(=O)N1CCC(C(=O)N2CCCCC2C)CC1` (stereo not drawn), with -1.12% (inactive).
Then `O=C1OC(c2ccc(Br)cc2)=N/C1=C\c1ccc(Br)cc1`, with 0.61% (inactive); and `COc1ccccc1C1SC(NC(C)=O)=NN1C(C)=O` (stereo not drawn), with 4.02% (inactive).
In the case of `Cc1ccc(-c2cc(=O)c3cc(Cl)ccc3o2)cc1`, the activation was -6.67% (inactive).
Turning to `COc1ccc(C(=O)NC(C)c2csc(C)n2)cc1OC1CCN(C(C)=O)CC1` (stereo not drawn), the activation is 1.6% (inactive).
Then `c1ccc(Oc2nc(NC3CC3)c3ncn(-c4ccsc4)c3n2)cc1`, with 38.7% (active); and `CCN(CC)CCNC(=O)CNC(=O)c1nn(-c2ccc(OC)cc2OC)c(=O)c2ccccc12`, with -4.28% (inactive); and `CCOC(=O)C1=C(C)N=c2s/c(=C\c3cc(C)n(-c4ccc(C(=O)OCC)cc4)c3C)c(=O)n2C1c1ccc(OC)c(OC)c1` (stereo not drawn), with 1.8% (inactive).
`CCOC(=O)c1ccc(CN(Cc2c(Cl)cccc2Cl)S(=O)(=O)c2cccc([N+](=O)[O-])c2)cc1`: the activation is 0.8% (inactive).
Turning to `COC(=O)c1c(NC(=O)COc2cccc(C(F)(F)F)c2)sc2c1CCCC2`, the activation is -0.94% (inactive).
Then `Cc1ccc(NC(=O)/C(=C\c2ccco2)NC(=O)c2cccc(C)c2)cc1`, with 0.99% (inactive); and `CC1=C(C(=O)NCCN2Cc3ccccc3OC(c3ccccc3F)C2)OCCO1` (stereo not drawn), with 2.76% (inactive).
The result for `Cc1ccc(-n2ncc3c(NCc4ccco4)ncnc32)c(C)c1` reads 2.13% (inactive).
